From the supplement of paper PMC10849652
The full data set covers some 7,900 targets. This sample favours those with a hit. About 0.6% of all pairs of compound and target were hits. Values without a mark were called inactive.

How the values were obtained:
Assay in all cases: log2 fold change, soluble protein after heating vs DMSO (PISA); higher = thermal stabilisation; K562 cells, 10 uM, 30 min; active = over 0.2 and 3.5 SD of the protein, either way, in both replicates (recomputed)
[1] = compound: COC1=CC=C(C=C1)CN2C=CC3=C2C=C(C=C3)C(=O)NO
Procedure, shortened: (§1)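 Soluble protein was defined as the supernatant after 21,000xg for 90 min. It came from K562 cells at 2×10^6 cells/mL given 10 μM compound for 30 min, heated in aliquots for 3 min across 48°C-58°C, pooled, and extracted in PBS with 0.5% NP-40 at 4°C, and was quantified by TMTpro 16plex LC-MS/MS with equalised channel sums. Thermal stability against control samples, from duplicates, is reported as log2 fold change.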

filanesib = compound: CON(C)C(=O)N1N=C(c2cc(F)ccc2F)S[C@@]1(CCCN)c1ccccc1 [filanesib]
Procedure, shortened: as §1

zotarolimus = compound: CO[C@H]1C[C@@H]2CC[C@@H](C)[C@@](O)(O2)C(=O)C(=O)N2CCCC[C@H]2C(=O)O[C@H]([C@H](C)C[C@@H]2CC[C@H](n3cnnn3)[C@H](OC)C2)CC(=O)[C@H](C)/C=C(\C)[C@@H](O)[C@@H](OC)C(=O)[C@H](C)C[C@H](C)/C=C/C=C/C=C/1C [zotarolimus]
Procedure, shortened: as §1

idasanutlin = compound: COc1cc(C(=O)O)ccc1NC(=O)[C@@H]1N[C@@H](CC(C)(C)C)[C@](C#N)(c2ccc(Cl)cc2F)[C@H]1c1cccc(Cl)c1F [idasanutlin]
Procedure, shortened: as §1

alisertib = compound: COc1cc(Nc2ncc3c(n2)-c2ccc(Cl)cc2C(c2c(F)cccc2OC)=NC3)ccc1C(=O)O [alisertib]
Procedure, shortened: as §1

[2] = compound: COc1cc2nc(-c3cc(F)ccc3O)nc(N[C@@H]3CNC[C@H]3C(C)(C)O)c2cc1OC
Procedure, shortened: as §1

gefitinib = compound: COc1cc2ncnc(Nc3ccc(F)c(Cl)c3)c2cc1OCCCN1CCOCC1 [gefitinib]
Procedure, shortened: as §1

[3] = compound: COc1cccc2cc(-c3nc([C@H]4CC[C@H](C(=O)O)CC4)n4ncnc(N)c34)[nH]c12
Procedure, shortened: as §1

lapatinib = compound: CS(=O)(=O)CCNCc1ccc(-c2ccc3ncnc(Nc4ccc(OCc5cccc(F)c5)c(Cl)c4)c3c2)o1 [lapatinib]
Procedure, shortened: as §1

[4] = compound: CS(=O)(=O)c1ccc(-c2cnc(N)c(C(=O)Nc3ccccc3)n2)cc1
Procedure, shortened: as §1

crizotinib = compound: C[C@@H](Oc1cc(-c2cnn(C3CCNCC3)c2)cnc1N)c1c(Cl)ccc(F)c1Cl [crizotinib]
Procedure, shortened: as §1

[5] = compound: C[C@@H]1COCCN1C2=NC(=NC(=C2)C3(CC3)S(=O)(=O)C)C4=C5C=CNC5=CC=C4
Procedure, shortened: as §1

[6] = compound: C[C@H](C1=CC=C(C=C1)C(=O)NC2=C3C=CNC3=NC=C2)N
Procedure, shortened: as §1

duvelisib = compound: C[C@H](Nc1ncnc2nc[nH]c12)c1cc2cccc(Cl)c2c(=O)n1-c1ccccc1 [duvelisib]
Procedure, shortened: as §1

tozasertib = compound: Cc1cc(Nc2cc(N3CCN(C)CC3)nc(Sc3ccc(NC(=O)C4CC4)cc3)n2)n[nH]1 [tozasertib]
Procedure, shortened: as §1

[7] = compound: Cc1cc(SCc2sc(-c3ccc(C(F)(F)F)cc3)nc2C)ccc1OCC(=O)O
Procedure, shortened: as §1

doramapimod = compound: Cc1ccc(-n2nc(C(C)(C)C)cc2NC(=O)Nc2ccc(OCCN3CCOCC3)c3ccccc23)cc1 [doramapimod]
Procedure, shortened: as §1

ispinesib = compound: Cc1ccc(C(=O)N(CCCN)[C@@H](c2nc3cc(Cl)ccc3c(=O)n2Cc2ccccc2)C(C)C)cc1 [ispinesib]
Procedure, shortened: as §1

pictilisib = compound: CS(=O)(=O)N1CCN(Cc2cc3nc(-c4cccc5[nH]ncc45)nc(N4CCOCC4)c3s2)CC1 [pictilisib]
Procedure, shortened: as §1

gandotinib = compound: Cc1cc(Nc2cc(CN3CCOCC3)c3nc(C)c(Cc4ccc(Cl)cc4F)n3n2)n[nH]1 [gandotinib]
Procedure, shortened: as §1

UniProt O43824, sequence (O43824 whole entry, looked up): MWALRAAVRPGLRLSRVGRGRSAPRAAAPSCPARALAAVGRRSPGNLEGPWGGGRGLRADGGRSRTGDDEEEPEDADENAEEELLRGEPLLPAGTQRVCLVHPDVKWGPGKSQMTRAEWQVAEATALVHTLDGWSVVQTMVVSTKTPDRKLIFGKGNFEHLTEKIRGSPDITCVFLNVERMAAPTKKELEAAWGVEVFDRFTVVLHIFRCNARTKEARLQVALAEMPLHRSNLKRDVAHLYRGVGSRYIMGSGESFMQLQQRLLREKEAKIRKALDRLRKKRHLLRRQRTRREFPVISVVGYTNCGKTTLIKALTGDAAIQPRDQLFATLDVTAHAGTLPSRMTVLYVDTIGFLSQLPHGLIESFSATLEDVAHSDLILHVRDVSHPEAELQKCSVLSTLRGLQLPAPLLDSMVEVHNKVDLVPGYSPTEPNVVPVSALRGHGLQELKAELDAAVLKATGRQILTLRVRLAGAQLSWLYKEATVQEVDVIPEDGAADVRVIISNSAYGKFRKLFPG
UniProt P49841, sequence (P49841 whole entry, looked up): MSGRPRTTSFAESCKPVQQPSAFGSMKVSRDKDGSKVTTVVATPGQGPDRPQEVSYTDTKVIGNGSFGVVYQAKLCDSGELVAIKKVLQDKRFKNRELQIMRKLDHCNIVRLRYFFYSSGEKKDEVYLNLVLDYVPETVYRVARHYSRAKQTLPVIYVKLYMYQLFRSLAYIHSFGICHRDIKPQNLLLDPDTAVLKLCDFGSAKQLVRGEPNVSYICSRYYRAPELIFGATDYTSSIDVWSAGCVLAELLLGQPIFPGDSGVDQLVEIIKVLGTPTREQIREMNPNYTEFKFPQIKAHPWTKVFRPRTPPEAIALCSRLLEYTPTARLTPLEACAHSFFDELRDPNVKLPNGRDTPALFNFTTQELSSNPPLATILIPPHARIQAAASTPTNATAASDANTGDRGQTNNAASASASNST
UniProt Q9UJY4, sequence (Q9UJY4 whole entry, looked up): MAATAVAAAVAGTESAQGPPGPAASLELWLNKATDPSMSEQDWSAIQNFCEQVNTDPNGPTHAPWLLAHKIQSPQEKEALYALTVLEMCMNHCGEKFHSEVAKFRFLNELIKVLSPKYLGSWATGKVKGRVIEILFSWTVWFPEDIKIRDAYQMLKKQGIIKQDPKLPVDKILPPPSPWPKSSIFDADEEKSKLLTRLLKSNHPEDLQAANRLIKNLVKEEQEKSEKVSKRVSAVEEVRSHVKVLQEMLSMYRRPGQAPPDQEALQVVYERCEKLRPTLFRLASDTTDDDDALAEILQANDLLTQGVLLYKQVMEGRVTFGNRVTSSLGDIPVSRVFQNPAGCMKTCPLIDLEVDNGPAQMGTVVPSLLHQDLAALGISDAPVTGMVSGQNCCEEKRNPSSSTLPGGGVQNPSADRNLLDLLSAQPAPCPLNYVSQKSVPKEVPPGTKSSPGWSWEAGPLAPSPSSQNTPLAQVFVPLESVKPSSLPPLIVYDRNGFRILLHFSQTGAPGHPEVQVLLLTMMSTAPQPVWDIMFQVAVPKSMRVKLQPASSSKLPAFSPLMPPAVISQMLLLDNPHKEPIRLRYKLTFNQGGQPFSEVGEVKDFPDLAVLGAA
UniProt Q9BTY2, sequence (Q9BTY2 whole entry, looked up): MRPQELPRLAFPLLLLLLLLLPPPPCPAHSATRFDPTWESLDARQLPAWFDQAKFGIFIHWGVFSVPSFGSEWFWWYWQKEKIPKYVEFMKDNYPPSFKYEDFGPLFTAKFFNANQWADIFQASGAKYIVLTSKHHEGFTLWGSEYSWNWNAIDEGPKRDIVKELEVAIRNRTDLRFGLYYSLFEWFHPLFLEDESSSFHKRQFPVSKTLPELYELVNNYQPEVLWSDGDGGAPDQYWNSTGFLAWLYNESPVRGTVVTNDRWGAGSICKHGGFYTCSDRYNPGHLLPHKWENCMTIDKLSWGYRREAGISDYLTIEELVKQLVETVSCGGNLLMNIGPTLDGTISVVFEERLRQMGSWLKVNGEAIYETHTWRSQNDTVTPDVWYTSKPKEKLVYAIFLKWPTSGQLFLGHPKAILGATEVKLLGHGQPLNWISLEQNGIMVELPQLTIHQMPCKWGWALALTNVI
UniProt Q01628, sequence (Q01628 whole entry, looked up): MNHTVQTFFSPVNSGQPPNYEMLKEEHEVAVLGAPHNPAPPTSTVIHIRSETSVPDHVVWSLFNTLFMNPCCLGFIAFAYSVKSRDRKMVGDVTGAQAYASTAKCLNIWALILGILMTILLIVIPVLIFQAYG
UniProt O43427, sequence (O43427 whole entry, looked up): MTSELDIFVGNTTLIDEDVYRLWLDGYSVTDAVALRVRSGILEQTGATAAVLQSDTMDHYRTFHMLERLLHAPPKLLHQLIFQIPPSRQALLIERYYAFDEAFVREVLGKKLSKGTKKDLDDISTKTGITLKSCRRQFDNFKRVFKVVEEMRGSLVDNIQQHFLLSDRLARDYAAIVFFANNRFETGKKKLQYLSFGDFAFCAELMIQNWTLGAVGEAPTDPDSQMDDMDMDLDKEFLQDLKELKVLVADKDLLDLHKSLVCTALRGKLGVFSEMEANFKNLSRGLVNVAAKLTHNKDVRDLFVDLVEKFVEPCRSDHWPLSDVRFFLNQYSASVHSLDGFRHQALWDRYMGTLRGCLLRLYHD
UniProt Q9NVI1, sequence (Q9NVI1 whole entry, looked up): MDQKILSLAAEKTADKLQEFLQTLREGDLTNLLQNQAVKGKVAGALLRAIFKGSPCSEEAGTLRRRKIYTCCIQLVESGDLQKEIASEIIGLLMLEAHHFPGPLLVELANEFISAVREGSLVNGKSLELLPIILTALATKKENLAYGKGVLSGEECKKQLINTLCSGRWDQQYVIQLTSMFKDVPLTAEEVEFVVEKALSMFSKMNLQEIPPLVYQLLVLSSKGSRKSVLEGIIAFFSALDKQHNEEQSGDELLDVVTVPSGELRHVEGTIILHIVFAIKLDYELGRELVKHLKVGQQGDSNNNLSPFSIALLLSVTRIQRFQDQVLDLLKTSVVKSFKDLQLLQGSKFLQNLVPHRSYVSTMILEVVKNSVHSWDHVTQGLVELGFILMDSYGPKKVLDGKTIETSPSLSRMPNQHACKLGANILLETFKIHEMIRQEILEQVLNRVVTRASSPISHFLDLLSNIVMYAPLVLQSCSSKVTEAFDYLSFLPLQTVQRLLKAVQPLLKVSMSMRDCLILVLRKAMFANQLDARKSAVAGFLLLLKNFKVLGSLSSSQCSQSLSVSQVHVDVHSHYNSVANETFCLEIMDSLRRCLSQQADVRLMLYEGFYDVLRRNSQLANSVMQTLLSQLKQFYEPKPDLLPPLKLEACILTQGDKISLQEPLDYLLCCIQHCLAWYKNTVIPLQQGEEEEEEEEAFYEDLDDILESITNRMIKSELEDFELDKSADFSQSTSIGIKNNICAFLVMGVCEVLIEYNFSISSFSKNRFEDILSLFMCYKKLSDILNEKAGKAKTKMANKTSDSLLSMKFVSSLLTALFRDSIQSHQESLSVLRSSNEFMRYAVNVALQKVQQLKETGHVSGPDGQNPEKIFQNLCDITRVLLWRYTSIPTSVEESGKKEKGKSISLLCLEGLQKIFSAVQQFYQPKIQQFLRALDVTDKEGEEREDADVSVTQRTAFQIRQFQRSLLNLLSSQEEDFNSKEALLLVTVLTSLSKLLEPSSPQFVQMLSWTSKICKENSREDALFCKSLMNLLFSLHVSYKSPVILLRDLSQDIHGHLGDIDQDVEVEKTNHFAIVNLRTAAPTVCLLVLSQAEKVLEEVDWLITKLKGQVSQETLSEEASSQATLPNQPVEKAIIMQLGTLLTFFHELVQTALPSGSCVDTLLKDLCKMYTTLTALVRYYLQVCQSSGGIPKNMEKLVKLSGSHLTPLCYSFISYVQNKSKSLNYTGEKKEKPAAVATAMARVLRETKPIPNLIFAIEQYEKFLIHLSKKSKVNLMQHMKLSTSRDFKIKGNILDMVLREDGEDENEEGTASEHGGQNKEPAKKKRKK
UniProt Q10472, sequence (Q10472 whole entry, looked up): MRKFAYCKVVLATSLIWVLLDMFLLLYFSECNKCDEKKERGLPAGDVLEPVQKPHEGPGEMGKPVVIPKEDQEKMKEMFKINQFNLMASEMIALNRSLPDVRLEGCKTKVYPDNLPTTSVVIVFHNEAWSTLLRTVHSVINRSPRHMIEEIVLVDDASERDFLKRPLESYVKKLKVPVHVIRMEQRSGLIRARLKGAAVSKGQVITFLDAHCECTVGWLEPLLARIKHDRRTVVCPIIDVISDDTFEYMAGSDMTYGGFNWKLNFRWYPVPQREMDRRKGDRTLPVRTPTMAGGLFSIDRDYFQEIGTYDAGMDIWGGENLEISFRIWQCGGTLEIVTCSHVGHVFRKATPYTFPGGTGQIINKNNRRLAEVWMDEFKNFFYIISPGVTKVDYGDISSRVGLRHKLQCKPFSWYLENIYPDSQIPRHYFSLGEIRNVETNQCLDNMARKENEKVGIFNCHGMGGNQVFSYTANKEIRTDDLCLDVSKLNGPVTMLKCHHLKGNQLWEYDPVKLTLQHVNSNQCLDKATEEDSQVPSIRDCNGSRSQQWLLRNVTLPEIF
UniProt P09211, sequence (P09211 whole entry, looked up): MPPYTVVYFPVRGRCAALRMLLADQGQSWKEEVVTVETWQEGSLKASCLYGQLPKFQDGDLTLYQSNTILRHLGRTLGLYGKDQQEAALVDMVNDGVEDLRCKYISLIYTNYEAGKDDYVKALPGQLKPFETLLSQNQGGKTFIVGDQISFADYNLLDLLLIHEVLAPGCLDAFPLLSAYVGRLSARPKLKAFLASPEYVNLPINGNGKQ
UniProt Q9H4G4, sequence (Q9H4G4 whole entry, looked up): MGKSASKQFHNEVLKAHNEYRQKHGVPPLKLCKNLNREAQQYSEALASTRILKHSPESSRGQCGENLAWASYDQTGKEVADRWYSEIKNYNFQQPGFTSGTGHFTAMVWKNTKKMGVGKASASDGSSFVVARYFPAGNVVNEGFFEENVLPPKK

Target | log2 fold change [1] | log2 fold change (filanesib) | log2 fold change (zotarolimus) | log2 fold change (idasanutlin) | log2 fold change (alisertib) | log2 fold change [2] | log2 fold change (gefitinib) | log2 fold change [3] | log2 fold change (lapatinib) | log2 fold change [4] | log2 fold change (crizotinib) | log2 fold change [5] | log2 fold change [6] | log2 fold change (duvelisib) | log2 fold change (tozasertib) | log2 fold change [7] | log2 fold change (doramapimod) | log2 fold change (ispinesib) | log2 fold change (pictilisib) | log2 fold change (gandotinib)
GDE1 (UniProt Q9NZC3) | 0.046 | -0.102 | 0.043 | -0.064 | -0.176 | 0.012 | 0.008 | 0.01 | -0.011 | 0.033 | 0.063 | 0.077 | -0.087 | -0.014 | 0.077 | -0.067 | 0.074 | 0.051 |  | 
GGA2 (UniProt Q9UJY4) | 0.012 | -0.09 | 0.069 | -0.017 | -0.067 | 0.181 | -0.004 | 0.112 | -0.027 | 0.038 | -0.089 | 0.032 | 0.036 | 0.053 | -0.025 | 0.015 | 0.009 | -0.177 |  | 
FANCI (UniProt Q9NVI1) | 0.004 | -0.189 | -0.01 | -0.014 | -0.015 | -0.113 | -0.034 | 0.033 | 0.001 | -0.074 | -0.138 | 0.139 | 0 | 0.031 | 0.029 | 0.038 | -0.021 | -0.071 | 0 | -0.14
GTPBP6 (UniProt O43824) | -0.105 | 0.049 | 0.061 | 0.018 | -0.217 |  | -0.146 | 0 |  | -0.002 | 0.012 | 0.197 | -0.066 | -0.002 | 0.087 | -0.006 | 0.06 | 0.076 | -0.012 | 0.003
HNRNPUL1 (UniProt M0R247) | -0.028 | 0.029 | -0.468 | 0.277 |  | 0.117 | 0.1 |  | -0.15 | -0.057 | 0.151 |  | 0.722 | 0.673 | -0.187 | -0.374 | -0.014 |  |  | 
GEMIN5 (UniProt Q8TEQ6) | 0.017 | 0.037 | 0.039 | -0.024 | -0.041 | -0.235 (active) | 0.013 | -0.035 | 0.015 | -0.004 | -0.047 | 0.038 | 0.02 | -0.006 | 0.016 | 0.055 | -0.001 | -0.088 | -0.021 | -0.082
IFITM3 (UniProt Q01628) | 0.055 | 0.008 | 0.007 | 0.07 | -0.121 | -0.017 | 0.09 | 0.089 | 0.004 | -0.038 | -0.027 | 0.069 | -0.085 | 0.22 | -0.002 | -0.094 | 0.038 | 0.07 |  | 
HSPA8 (UniProt E9PK54) | 0.011 | 0.033 | -0.015 | -0.037 | -0.186 | -0.208 | -0.077 | -0.002 | 0.17 | -0.05 | -0.023 | -0.272 | 0.334 | -0.05 | 0.033 | 0.088 | 0.143 | 0.012 | -0.071 | 0.01
FUCA2 (UniProt Q9BTY2) | -0.094 | 0.002 | -0.019 | 0.177 | -0.044 | 0.011 | -0.013 | 0.045 | 0.025 | 0.021 | -0.002 | 0.017 | -0.05 | 0.007 | -0.008 | 0.014 | 0.058 | -0.001 | 0.011 | 0.041
GLS isoform 3 (UniProt O94925) | -0.021 | -0.029 | 0.008 | -0.26 | -0.003 | 0.216 | 0.041 | 0.031 | 0 | 0.038 | 0.021 | 0.256 | -0.007 | 0.077 | 0.014 | 0.064 | 0.023 | 0.219 | 0.078 | -0.264
FHOD1 (UniProt Q9Y613) | -0.044 | 0.084 | 0.095 | 0.127 | -0.161 | 0.186 | -0.005 | -0.253 | 0.014 | 0.033 | -0.107 | -0.174 | 0.58 (active) | -0.121 |  | 0.085 | 0.235 | -0.193 | 0.01 | 0.105
GSTP1 (UniProt P09211) | -0.033 | -0.038 | 0.004 | -0.033 | -0.003 | -0.003 | 0.021 | 0.069 | -0.032 | 0.023 | 0.038 | 0.033 | -0.067 | 0.037 | -0.008 | 0 | -0.019 | 0.058 | 0.035 | -0.005
FUT8 (UniProt Q9BYC5) | -0.156 | -0.043 | -0.019 | -0.066 | 0.022 |  | 0.084 | -0.03 |  | 0.018 | -0.235 | 0.077 | -0.011 | -0.007 | -0.14 | 0.178 | -0.017 | -0.148 | -0.032 | 0.034
FIBP (UniProt O43427) | 0.083 | -0.051 | -0.047 | 0.03 | 0.016 | 0.042 |  | -0.084 | 0.008 | 0.022 | -0.043 | 0.257 | 0.118 | 0.041 | -0.144 | 0.02 | -0.048 | -0.052 | 0.185 | -0.094
GLIPR2 (UniProt Q9H4G4) | 0 | -0.147 | 0.024 | 0.096 | -0.031 | -0.239 |  | -0.036 | 0.103 | 0.034 | -0.243 | -0.018 | -0.064 | 0.1 | -0.062 | 0.007 | -0.01 | -0.459 (active) | -0.011 | 0.157
GALNT1 (UniProt Q10472) | 0.224 | 0.058 | 0.005 | -0.033 | 0.047 | 0.044 | 0.066 | 0.034 | 0 | 0.014 | -0.012 | 0.019 | -0.013 | 0.046 | -0.043 | 0.004 | 0.026 | 0.048 | 0.023 | 0.012
GSK3B isoform 2 (UniProt P49841) | 0.133 | -0.034 | 0.013 | -0.121 |  | 0.056 | -0.041 | 0.022 | -0.013 | 0.09 | -0.053 | -0.032 | -0.143 | -0.015 | -0.043 | 0.015 | -0.013 | 0.059 | 0.014 | -0.108
